Measured values reported in paper PMC7819943, “Rice protein-binding microarrays: a tool to detect cis-acting elements near promoter regions in rice”.
Whole data set: some 39,000 sequences, median “fluorescence intensity (a.u.)” near 4,300, cut for the highest 2% near 39,000. Only a selection was taken, and the highest values are over-represented in it overall.

molecular target: T1, OsSMF1 (Oryza sativa, UniProt Q6ZLB0 1-436); test: protein-binding microarray (RPBM); PBS, 2% BSA, 51.3 ng/ul salmon testes DNA, 50 uM zinc acetate, 200 nM TF, 25 C, 1 h; high values mean tight binding; details: protein: recombinant; tags: N-terminal polyhistidine and DsRed monomer fusion (pET32a); chain copies: 2; label: CyDye5-dUTP incorporated in the synthesized complementary strand; 3' TTTTT single-stranded linker to array surface; dsDNA, one strand shown
T1 sequence: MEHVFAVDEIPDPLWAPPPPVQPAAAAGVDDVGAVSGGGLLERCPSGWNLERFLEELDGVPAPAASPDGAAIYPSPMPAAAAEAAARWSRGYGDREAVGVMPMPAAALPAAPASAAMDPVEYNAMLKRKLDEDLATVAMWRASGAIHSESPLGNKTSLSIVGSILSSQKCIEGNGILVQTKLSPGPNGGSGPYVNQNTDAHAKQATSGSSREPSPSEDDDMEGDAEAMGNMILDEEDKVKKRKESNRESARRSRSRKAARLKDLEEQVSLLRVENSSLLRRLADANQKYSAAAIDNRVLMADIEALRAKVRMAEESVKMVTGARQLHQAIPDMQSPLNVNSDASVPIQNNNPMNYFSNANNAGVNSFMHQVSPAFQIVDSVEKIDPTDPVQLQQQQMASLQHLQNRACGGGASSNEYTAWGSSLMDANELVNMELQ
Method in brief: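 Binding signal is defined as the fluorescence intensity of each feature in arbitrary units, read on an Axon 4000B scanner. Transcription factors with N-terminal polyhistidine and DsRed fusions came from E. coli BL21-CodonPlus and were purified on Ni–NTA. They were incubated at 200 nM for 1 h at 25 °C on a custom Agilent array that had been made double-stranded with Cy5-dUTP, with 50 µM zinc acetate present, and the array was washed.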

Sequence | binding signal
AAGCTAACTTGTGTTGCCTACACAAGTACTAAAATGGCATCGGAGTCACCTAGTGCAG | 63600 fluorescence intensity (a.u.)
ACCGCCATGTAGGTGCCACGTCATCGCCACGTGGAACGAACGGAGTCACCTAGTGCAG | 32700 fluorescence intensity (a.u.)
CAAATGCCACCTAAGCGCCACGTCAACCCCATAGACTAGGCGGAGTCACCTAGTGCAG | 34200 fluorescence intensity (a.u.)
AGATGGGCTTGAGAATGTGATGTCTCGTTTAATTGGGCCCCGGAGTCACCTAGTGCAG | 3310 fluorescence intensity (a.u.)
TCTTGATGATGTGGAGTTTATGGAAACTATGTCTAGTGTTCGGAGTCACCTAGTGCAG | 7560 fluorescence intensity (a.u.)
TTAGCCCTTCCTCTCCTGCTTCCGCCCTTCCATGGCAATGCGGAGTCACCTAGTGCAG | 46700 fluorescence intensity (a.u.)
GGATTTAACACTAGAGACCCTAATTTTGCTGCTCAGGCGACGGAGTCACCTAGTGCAG | 28500 fluorescence intensity (a.u.)
CAACGGCTATGAGCTGTCACACACTCACAGTAGTACTCCGCGGAGTCACCTAGTGCAG | 3850 fluorescence intensity (a.u.)
ATGAGAGATAAGTAGATGACACATTCACAGTTGCTATAGTCGGAGTCACCTAGTGCAG | 4040 fluorescence intensity (a.u.)
CATGGTATTGTTTGATGCCAACTGAATTGATACAATGTGACGGAGTCACCTAGTGCAG | 20500 fluorescence intensity (a.u.)
TCCTCCTCGTCGTCATCTCCAACTCCCTCCCGCTCCCTTCCGGAGTCACCTAGTGCAG | 5660 fluorescence intensity (a.u.)
GACCCCGGTTTTGTCCCACGTGGCGGCTGACTCAGCGTGGCGGAGTCACCTAGTGCAG | 22500 fluorescence intensity (a.u.)
TTACGATCACCGAAAAGTGGTAGCGTACGTGTTGAGTGTGCGGAGTCACCTAGTGCAG | 4140 fluorescence intensity (a.u.)
CCAGGTCAACATTGCCACGTGTGCGGCCACGTCAGCGAAACGGAGTCACCTAGTGCAG | 33400 fluorescence intensity (a.u.)
CCTTCCAACATGTTTATTATGCATGAGATGTGTGCAACGACGGAGTCACCTAGTGCAG | 3360 fluorescence intensity (a.u.)
TGTGCTCAGCCTTAATTAATTAATCGAGCGAGTCATAAGCCGGAGTCACCTAGTGCAG | 3460 fluorescence intensity (a.u.)
TACTTTAAATGTGTGTCCGTATATCCGATGTGACACGCCACGGAGTCACCTAGTGCAG | 3870 fluorescence intensity (a.u.)
GCTCGCCGGCCTCACCCTCAATACATGGTGATTCATCCGGCGGAGTCACCTAGTGCAG | 3660 fluorescence intensity (a.u.)
TAAAGAAAGAAAAGACATTAATAAAGCAGCAAAGAAAAGACGGAGTCACCTAGTGCAG | 46000 fluorescence intensity (a.u.)
TGCCCACGCCGCGCCGCCGCCTCCTCCTCCTCCTCCTCCTCGGAGTCACCTAGTGCAG | 46900 fluorescence intensity (a.u.)
CACCCGCGTGTATGCCAGCTAGGCTTGGCTCCGACGTGGACGGAGTCACCTAGTGCAG | 4790 fluorescence intensity (a.u.)

Sequence | binding signal
AGAAGCGCGCCGAGGAGGCCCGCTCGTTCAACCGCGCCGCCGGAGTCACCTAGTGCAG | 65500 fluorescence intensity (a.u.)
ACATGGGGAAAACCAGGGACTAAAACTGTAATCAAACAGTCGGAGTCACCTAGTGCAG | 29500 fluorescence intensity (a.u.)
TTCCTCGCCAACGTAAGCCAATAACATTGTGACGCAATCTCGGAGTCACCTAGTGCAG | 5820 fluorescence intensity (a.u.)
AATGAGATACTTAGACTTGTGAGGCCCGACGTGTCCAATCCGGAGTCACCTAGTGCAG | 4470 fluorescence intensity (a.u.)
TAGGTTAGTGGTGGCTGGGTCGTCACGTCATTGCATTGCACGGAGTCACCTAGTGCAG | 3270 fluorescence intensity (a.u.)
CGTGTTCGATTCCGCTGCTATCCACGTCGCTACGCGCCACCGGAGTCACCTAGTGCAG | 7020 fluorescence intensity (a.u.)
AAACGAATCTAGGAATATATGTGACACATCATAGTACTACCGGAGTCACCTAGTGCAG | 4370 fluorescence intensity (a.u.)
GCGCACACACACACACAGATATATATATATATATATATATCGGAGTCACCTAGTGCAG | 4200 fluorescence intensity (a.u.)
CACGTGGGACGAAAACTAGGTCAACATCGCCACGTCAGCGCGGAGTCACCTAGTGCAG | 45900 fluorescence intensity (a.u.)
GGGAGGTGTGGTGATCGATCGCCATGCGCGGATTTTCTAACGGAGTCACCTAGTGCAG | 5590 fluorescence intensity (a.u.)
TTTACATGTGTAGATCTAATGATGTGTTAATGCTAGTATACGGAGTCACCTAGTGCAG | 4500 fluorescence intensity (a.u.)
GGTCCGGTGTGACACTGTGACCCCGCCGTAACCCCGTAACCGGAGTCACCTAGTGCAG | 4060 fluorescence intensity (a.u.)
TAGAATTGTCAAGTCAATGCCACGTGGGACAAAGACCTAGCGGAGTCACCTAGTGCAG | 17900 fluorescence intensity (a.u.)
GAGGAAGAACCTTACGCTCAAACGAAACGGAACCAGTAGGCGGAGTCACCTAGTGCAG | 55100 fluorescence intensity (a.u.)
GGCTTCGGCCAGCTAGCCGCCACGTCTCCGCCGGTTTTAACGGAGTCACCTAGTGCAG | 8270 fluorescence intensity (a.u.)
TTATTTTAGTGCCACGTAAGCGACACGTCGATGCCACATGCGGAGTCACCTAGTGCAG | 23000 fluorescence intensity (a.u.)
GTTTGAGATGTGTAATAAAGGATCGATCTTGTTGACGATCCGGAGTCACCTAGTGCAG | 3530 fluorescence intensity (a.u.)
CTCAAAACCACACCGTTAAATGTTTTACCCTACTCTCGTACGGAGTCACCTAGTGCAG | 39200 fluorescence intensity (a.u.)
TAGTGTTTGTTTTGGGTTGTGCTCAGCTTAGCTCTGGTGTCGGAGTCACCTAGTGCAG | 39800 fluorescence intensity (a.u.)
GACTTGATTACCACGCGTATACTATATAGGACAAAATTGCCGGAGTCACCTAGTGCAG | 3190 fluorescence intensity (a.u.)
TGGAGCTAGTCAAGTAGACAGATCATACTATTCCCCAATTCGGAGTCACCTAGTGCAG | 4150 fluorescence intensity (a.u.)
